PubChem BioAssay (NCATS)
Values without a mark were called inactive. Activity calls are given as the source filed them. Calls follow the shape of the dose curve; as a rule, active = well fitted cell-killing curve with a large enough effect; inconclusive = small, poorly fitted or top-dose-only effect; inactive = flat fitted curve, though single readings scatter.

experiment: Cell Viability - LYMP1-002 - Assay at 24 hr (AID 993); conditions: LYMP1-002 lymphoblastoid cells viability; series mostly up to 92.2 µM; activity change, negative = cytotoxicity: at the top concentration
Text: NIH Chemical Genomics Center [NCGC]
NIH Molecular Libraries Screening Centers Network [MLSCN]
National Institutes of Environmental Health Sciences [NIEHS]
National Toxicology Program [NTP]
We have developed a 1536-well cell-based assay for quantitative high throughput screening (qHTS) against a number of cell lines to determine in vitro cytotoxicity of small molecules. This particular assay uses a human lymphoblastoid cell line (LYMP1-002) purchased from Coriell Institute for Medical Research.
NCGC Assay Protocol Summary:
The CellTiter-Glo luminescent cell viability assay (Promega) is a homogeneous method to measure the number of viable cells in culture. The end point readout of this assay is based on quantitation of intracellular ATP, an indicator of metabolic activity, using the luciferase reaction. Luciferase catalyzes the oxidation of beetle Luciferin to oxyluciferin and light in the presence of ATP. The luminescent signal is proportional to amount of ATP present.
Using the CellTiter-Glo luminescent cell viability assay, the amount of cellular ATP was measured in the lymphoblastoid cell line with complete culture medium following compound treatment for 24 hours. The assay was performed in opaque white Kalypsys 1536-well plates. In the screen, tetraoctylammonium bromide was used as positive control. Library compounds were measured for their ability to cause acute toxicity in the cell line, as reflected by a decrease in intracellular ATP levels, in a concentration-dependent manner. […] AC50 values were determined from concentration-response data modeled with the standard Hill equation.
qHTS protocol for CellTiter Glo lymphoblastoid cellular assay
[Step] [Parameter] [Value] [Description]
1. Reagent; 5 uL; 2500 lymphoblastoid cells/well
2. Time; 5 hr; 37 C incubation
4. Controls; 23 nL; Tetraoctylammonium bromide 6.4pM to 92 uM
5. Time; 24 hr; 37 C incubation
6. Reagent; 5 uL; CellTiter Glo reagent
7. Time; 30 min; Room Temperature
8. Detection; Luminescence; Viewlux plate reader
Keywords: cell viability, cytotoxicity, lymphoblastoid cell line, luminescence, NTPHTS, NTPHTS_NCGC, NIEHS, DSSTox, MLSMR, MLSCN, NIH Roadmap, qHTS, NCGC
% is scaled to controls: 0 for no effect and ±100 for the full control effect; potency is read from the fitted curve at half-maximal effect.

Compound	activity change, negative = cytotoxicity [%]	Potency
O=C(O)c1cc(N=Nc2ccc([N+](=O)[O-])cc2)ccc1O	-4.21	–
Cc1ccc(O)c(N)c1	-17.3	–
C=C1CC[C@H](O)C/C1=C/C=C1\CCC[C@]2(C)[C@@H]([C@H](C)CCCC(C)C)CC[C@@H]12	–	50.1 µM (active)
CCCCCCCC/C=C\CCCCCCCC(=O)N(CCO)CCO	-10.7	–
CCCCCCc1ccc(-c2ccc(C#N)cc2)cc1	-7.18	–
Nc1ccc(N)c(Cl)c1	-14.9	–
COc1ccc([N+](=O)[O-])cc1N	2.8	–
c1ccc(CSCc2ccccc2)cc1	10.8	–
C=CC(C)(O)CCCC(C)CCCC(C)CCCC(C)C (stereo not given)	-7.2	–
Cc1ccc(N)cc1[N+](=O)[O-]	-8.81	–
CCN(CC)c1ccc(N)cc1	-18.8	–
CC(=O)OC(C(=O)c1ccccc1)c1ccccc1 (stereo not given)	-10.1	–
c1ccc(SCCSc2ccccc2)cc1	0.663	–
Cc1cc2nc(N)sc2cc1C	5.46	–
Brc1ccc(-c2ccccc2)cc1	7.14	–
CC(=O)OC1CC(C)OC(C)O1 (stereo not given)	-0.624	–
CC(/C=C/C=C(C)/C=C/C(=O)O)=C\C=C\C=C(C)\C=C\C=C(C)\C=C\C(=O)O	-5.48	–
Cc1cc(=O)oc2cc(O)cc(O)c12	5.22	–
CCCCC(CC)COP(=O)(OCC(CC)CCCC)OCC(CC)CCCC (stereo not given)	-3.18	–
CCc1ccc(C(c2ccc(CC)cc2)C(Cl)Cl)cc1	-0.652	–

Compound	activity change, negative = cytotoxicity [%]	Potency
Cc1ccccc1OCC1CO1 (stereo not given)	2.19	–
CC(=O)Nc1cccc(C)c1	1.65	–
OCC(CO)(CBr)CBr	0.366	–
C/C(Cl)=C/CCl	-13.1	–
C=CC(=O)CC	-0.682	–
NC(=O)c1ccc([N+](=O)[O-])cc1	-3.6	–
CCCCNCC	0.993	–
O=C(Cl)c1ccc([N+](=O)[O-])cc1	-0.244	–
COc1ccc(C(=O)Nc2ccccc2)cc1[N+](=O)[O-]	-4.15	–
Nc1ccc(-c2ccc(N)c(O)c2)cc1O	-14.2	–
Nc1ccc(N=Nc2ccccc2)c(N)c1	-15.3	–
CCCCC(CC)COC(=O)COc1ccc(Cl)cc1Cl (stereo not given)	-9.74	–
CCCCCCCCC1CO1 (stereo not given)	-0.0947	–
Brc1cc(Oc2cc(Br)c(Br)c(Br)c2Br)c(Br)c(Br)c1Br	3.04	–
Oc1c(Cl)cc(Cl)c(Cl)c1Cl	-2.97	–
Nc1cc(C(=O)O)c(O)c(S(=O)(=O)O)c1	1.96	–
O=[N+]([O-])c1ccc(F)cc1F	0.167	–
C/C=C1/C(=O)C[C@H]2[C@@H]3CCC4=CC(=O)CC[C@]4(C)[C@H]3CC[C@]12C	–	50.1 µM (active)
c1ccc(COCc2ccccc2)cc1	3.3	–
c1ccc(Nc2cccc3ccccc23)cc1	1.18	–
